In PubChem BioAssay AID602478 (National Center for Advancing Translational Sciences (NCATS), 2012):
Inconclusive results are not listed. Entries that show only a call come without a potency. Calls of active or inactive are those of the source. Calls come from the whole dose curve; as a rule, active = well fitted activation curve with a large enough effect; inconclusive = small, poorly fitted or top-dose-only effect; inactive = flat fitted curve, though single readings scatter.

Each molecule was assayed against Luciferin 4-monooxygenase (Photinus pyralis) (UniProt P08659) (assay: FLuc inhibitory activity for the follow-up compounds in a cell-based translational read-through assay (72 hour incubation)). Conditions: GripTite 293 FLucUGA read-through, luminescence; series mostly up to 38.3 µM.
Chain of Luciferin 4-monooxygenase (Photinus pyralis) (P08659 whole entry, looked up): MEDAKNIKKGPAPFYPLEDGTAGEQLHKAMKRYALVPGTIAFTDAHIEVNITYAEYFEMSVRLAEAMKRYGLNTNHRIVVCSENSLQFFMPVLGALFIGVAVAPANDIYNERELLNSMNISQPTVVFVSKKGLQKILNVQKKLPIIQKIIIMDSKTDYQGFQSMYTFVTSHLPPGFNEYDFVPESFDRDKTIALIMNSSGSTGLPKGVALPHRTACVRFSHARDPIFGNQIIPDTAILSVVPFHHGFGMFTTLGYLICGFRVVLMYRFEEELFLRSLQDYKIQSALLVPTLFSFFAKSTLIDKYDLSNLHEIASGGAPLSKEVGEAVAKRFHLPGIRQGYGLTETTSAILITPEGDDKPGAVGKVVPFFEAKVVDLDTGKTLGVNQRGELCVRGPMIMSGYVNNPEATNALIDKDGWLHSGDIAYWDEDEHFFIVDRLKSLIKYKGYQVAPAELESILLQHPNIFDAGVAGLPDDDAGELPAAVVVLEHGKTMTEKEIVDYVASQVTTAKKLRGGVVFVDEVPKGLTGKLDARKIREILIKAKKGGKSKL
Excerpt: NCGC Assay Overview: Firefly (Photinus pyralis) luciferase is one of the most commonly used transcriptional reporters. It is considered one of the more dynamically responsive reporters - that is, responsive to changes in reporter transcription - as it requires no post-translational modifications and is enzymatically active directly after protein synthesis (Wood, 1998). With no endogenous expression in mammalian cells and without the requirement of external excitation, it offers very little background signal, thus generally providing excellent signal to background for most assays. Previous profiling work to determine the prevalence of compounds that affect FLuc enzymatic activity (PubChem AID 411) identified that ~3% of the MLSMR library (then at ~72K) inhibited FLuc (Auld et al., 2008). […] Of the compounds identified in this profile that inhibited FLuc, 151 compounds were selected for further analysis, in an effort to better understand their mode of inhibiting FLuc. The assay described here was to determine the activity of the compounds in a cell-based firefly luciferase reporter gene assay originally designed to identify compounds that enchanced translational read-through of a FLuc cDNA that contained a premature stop codon (Auld et al., 2009; Auld et al., 2010). Compounds that enhance translational read-through or compounds that stabilize FLuc intracellularly are identified as active compounds in the assay.
NCGC Assay Protocol Summary: Reagents: Transient transfection of FlucUGA construct: TransFast Transfection Reagent (Promega #E2431); FLucUGA construct (refer to Auld et al., 2009) #GripTite 293 MSR Cell Line (Invitrogen #R795-07) #Complete growth media: DMEM (Invitrogen #11965), 10% HIFBS, 0.1mM MEM NEAA, 5mL/L pen-strep (of 5000U/mL stock), 600ug/mL Geneticin #Assay media: DMEM without phenol red (Invitrogen #21063), 5% charcoal-stripped HIFBS (Hyclone #SH30071.03), 0.1mM MEM NEAA In-house detection reagent: 300mM Tris-HCl, 300mM Trizma base, 300mM MgCl, 1% Triton-X100, 5mM DTT, 500uM Coenzyme A trilithium salt (Sigma #C3019),450uM ATP (Sigma #A7699), 1mM D-luciferin sodium salt monohydrate (Biosynth #L8240) Control compounds used were two known firefly luciferase inhibitors (3-(5-(3-chlorophenyl)-1,2,4-oxadiazol-3-yl)benzoic acid and 5-(2-fluorophenyl)-3-phenyl-1,2,4-oxadiazole), and DMSO. Assay Summary: Transient transfection of FlucUGA construct: Day 1: GripTite cells were plated in T175 flasks at a density of 1.75 x 10^7 cells/T175 flask in complete growth media without Geneticin and allowed to grow ON in a 37 degrees Celsius incubator. Day 2: Cells in T175 flask were transfected - with 10ug of DNA and 30uL Transfast in 12mL complete growth media without serum and without Geneticin for 4 hours at 37 degrees Celsius. After incubation, cells were trypsinized, spun down, and resuspended to a concentration of 3.3 x 10^5 cells/mL in assay media. 6uL of cells in assay buffer were dispensed at 2000cells/well (3.3 x 10^5 cells/mL) into Greiner solid-white TC-treated 1536-well plates using a Multidrop Combi (Thermo Fisher Scientific). Plates were incubated for one hour at 37 degree Celsius, 95% humidity, 5% CO2. These assay plates were then treated with 23nL of compound or DMSO using a Kalypsys pin tool, which allows for delivery of a 12-point titration of each compound to the assay plate, with a final compound concentration ranging from approximately ~38uM to 0.2nM. Assay plates were then incubated for 72 hours. After incubation, plates were washed three times with DPBS (7uL/well). After the third wash, 6uL of DPBS was added to each well. 3uL of 3X luciferase detection reagent was then added to each well using a flying reagent dispenser (FRD). After a 15 minute incubation to allow for cell lysis, luciferase activity was measured using a ViewLux CCD imager (PerkinElmer), with an average exposure time of 2-12 seconds.
With O=C(Nc1ccc(-c2nc3ccccc3s2)cc1)C1=COCCO1 the Potency was 0.318 µM (active).
COc1ccc2nc(NC(=O)CCc3nc(-c4ccccc4F)no3)sc2c1 was tested, and the Potency was “inactive”.
CC(C)CC(=O)Nc1cccc(C(=O)Nc2ccccc2C(=O)O)c1 was tested, and the Potency was “inactive”.
In the case of Cc1c(NS(C)(=O)=O)cccc1-c1nc2ccccc2s1, the Potency is reported as “inactive”.
With Cc1ccc(S(=O)(=O)N2CCN(C(=O)c3ccccc3-c3nc4ccccc4s3)CC2)c(C)c1 the Potency was “inactive”.
With COc1ccc2nc(NC(=O)CCc3ccc(OC)c(OC)c3)sc2c1 the Potency was “inactive”.
With COc1ccc(CC(=O)Nc2cccc(C(=O)Nc3ccccc3C(=O)O)c2)cc1OC the Potency was “inactive”.
In the case of COc1c(C)cccc1C(=O)Nc1ccc(-c2nc3ccccc3s2)c(Cl)c1, the Potency is reported as “inactive”.
For COc1cc(OC)cc(C(=O)Nc2ccc(-c3nc4ccccc4s3)c(C)c2)c1, the Potency was “inactive”.
In the case of CC(=O)Nc1cccc(-c2nc3ccccc3s2)c1C, the Potency is reported as “inactive”.
With O=C(O)c1cccc(NC(=O)c2cccc(S(=O)(=O)N3CCc4ccccc4C3)c2)c1 the Potency was “inactive”.
With O=C(O)c1cccc(NC(=O)c2cccc(S(=O)(=O)Nc3cccc(F)c3)c2)c1 the Potency was “inactive”.
With Cc1ccc(C(=O)Nc2cccc(C(=O)O)c2)cc1S(=O)(=O)N1CCOCC1 the Potency was 11.3 µM (active).
O=C(Nc1ccccc1C(=O)O)c1cc(S(=O)(=O)Nc2ccccc2)ccc1Cl was tested, and the Potency was “inactive”.
For O=C(Cc1ccccc1)Nc1ccccc1C(=O)Nc1ccc(C(=O)O)cc1, the Potency was “inactive”.
In the case of O=C(Nc1ccc(Cl)cc1-c1nc2ccccc2s1)c1ccco1, the Potency is reported as “inactive”.
